According to the supplement of paper PMC3414501:
Structures can show the parent of a compound that is named as a salt.

What was measured:
[1] = system: S. cerevisiae SK1 pCDA2-eGFP (USY613), sporulating; test: CDA2-GFP sporulation assay sensitivity score (z-score vs DMSO controls); higher = stronger inhibition of sporulation, active = hit call of the paper;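 note: active if sensitivity score above 5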
[2] = system: S. cerevisiae AD1-9 (efflux-pump deficient), vegetative growth in YPD; test: growth sensitivity score (doubling time z-score vs DMSO controls); higher = slower growth, strongly negative scores also mark growth inhibition (complete suppression), active = hit call of the paper
Summary of the method: (§1)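 Yeast (Saccharomyces cerevisiae BY4741 and AD1-9) was grown in rich medium in microtiter plates from a starting OD600 of 0.065, with optical density read every 15 min over 24 hours. The growth sensitivity score was the difference between compound and solvent-only means, divided by the solvent-only standard deviation. Every experiment had eight solvent-only wells.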

[3] = system: S. cerevisiae BY4741 (wild-type), vegetative growth in YPD; test: as above
Summary of the method: as §1

[4] = stock concentration (mM, diluted 1:100): 10
[5] = stock concentration (mM, diluted 1:100): 8.9
[6] = stock concentration (mM, diluted 1:100): 10.1

With `OC1CCCCC1N1CCC(c2ccccc2)CC1` (configuration not stated) [Vesamicol hydrochloride] as the molecule, how does the “CDA2-GFP sporulation assay sensitivity score” value [1, 4] read?
Its value is 1.08 (inactive).

What about the growth sensitivity score [2, 4] of the same molecule?
Its growth sensitivity score is -0.57 (inactive).

What about the growth sensitivity score [3, 4] of the same molecule?
The growth sensitivity score was -0.16 (inactive).

Which “CDA2-GFP sporulation assay sensitivity score” value [1, 4] does the source give for `C#CCN(C)[C@H](C)Cc1ccccc1` [Selegiline] here?
The value was -0.13 (inactive).

What about the growth sensitivity score [2, 4] of the same molecule?
Its growth sensitivity score is -1.83 (inactive).

And the growth sensitivity score [3, 4]?
The growth sensitivity score was 0.07 (inactive).

Which results are given for `COc1ccc(C(CN(C)C)C2(O)CCCCC2)cc1` (configuration not stated) [Venlafaxine hydrochloride]?
CDA2-GFP sporulation assay sensitivity score [1, 5]: -0.02 (inactive); growth sensitivity score [2, 5]: -1.06 (inactive); growth sensitivity score [3, 5]: -0.63 (inactive)

How did the “CDA2-GFP sporulation assay sensitivity score” value [1, 4] turn out when `CC(C)[C@]12O[C@H]1[C@@H]1O[C@]13[C@]1(O[C@H]1C[C@H]1C4=C(CC[C@@]13C)C(=O)OC4)[C@@H]2O` [Triptolide] was run?
The value was -1.02 (inactive).

And the growth sensitivity score [2, 4]?
Its growth sensitivity score is -2.17.

What about the growth sensitivity score [3, 4] of the same molecule?
The growth sensitivity score was -0.92 (inactive).

Which results are given for `C[C@]12CC[C@H]3[C@@H](CCC4=CC(=O)CC[C@@H]43)[C@@H]1CC[C@@H]2O` [19-Nortestosterone]?
CDA2-GFP sporulation assay sensitivity score [1, 4]: 1.91 (inactive); growth sensitivity score [2, 4]: 5.3 (active); growth sensitivity score [3, 4]: 2.24 (active)

Which “CDA2-GFP sporulation assay sensitivity score” value [1, 4] does the source give for `FC(F)(F)c1cccc(N2CCNCC2)c1` here?
Its value is 0.69 (inactive).

What about the growth sensitivity score [2, 4] of the same molecule?
The growth sensitivity score was 2.22 (active).

What about the growth sensitivity score [3, 4] of the same molecule?
The growth sensitivity score was 1.25 (inactive).

How did the “CDA2-GFP sporulation assay sensitivity score” value [1, 4] turn out when `Oc1ccc2c3c1O[C@H]1[C@@H](O)CC[C@@]4(O)[C@@H](C2)N(CC2CCC2)CC[C@]314` [Nalbuphine] was run?
The value was -0.4 (inactive).

And the growth sensitivity score [2, 4]?
Its growth sensitivity score is -1.74 (inactive).

What about the growth sensitivity score [3, 4] of the same molecule?
The growth sensitivity score was -0.96 (inactive).

Which results are given for `CCN(C(C)=O)c1cccc(-c2ccnc3c(C#N)cnn23)c1` [Zaleplon]?
CDA2-GFP sporulation assay sensitivity score [1, 4]: 6.36 (inactive); growth sensitivity score [2, 4]: -0.13 (inactive); growth sensitivity score [3, 4]: -0.43 (inactive)

What does the source list for `NC(=O)OCCCc1ccccc1` [Phenprobamate]?
CDA2-GFP sporulation assay sensitivity score [1, 6]: -0.41 (inactive); growth sensitivity score [2, 6]: -0.54 (inactive); growth sensitivity score [3, 6]: 0.48 (inactive)
